Compound activity deposited in PubChem BioAssay by National Center for Advancing Translational Sciences (NCATS).
Most compounds without a hit are left out; they make up all but 17% or so of the library.
ClpP mod: qHTS Assay for Activators of ClpP | Potency, µM (titrated, usually from 57.5 µM), for the others: at the highest dose activity change, negative = active | hit rate 1.9% among 340,000 | ATP-dependent Clp protease proteolytic subunit (Bacillus subtilis (strain 168)), P80244 | purified B. subtilis ClpP, FRET peptide cleavage, 20 min; active means well fitted falling curve with a large enough effect; inconclusive means small, poorly fitted or top-dose-only effect; inactive means no such curve, though single readings can be large or run the other way; further: the source files actives as falling curves though it sought activators and does not explain the sign; nearly all actives have a fitted effect of over 65% in size
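ClpP 10 microg/mL final, pH 8 Tris/KCl buffer with BSA, glycerol, Tween-20; compound pinned in; FRET-FV substrate; RT 20 min; Ex320/Em430; ΔFRET vs ADEP 5.8 microM, DMSO, no enzyme.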
TDP1 cell CPT: qHTS for Inhibitors of human tyrosyl-DNA phosphodiesterase 1 (TDP1): qHTS in cells in presence of CPT. hit rate 12% among 420,000. AID 686979, 2013. Potency, µM (top dose mostly 46.2 µM), for inactives: at the top dose activity change, negative = growth inhibition, hits mostly inhibitors. chicken DT40 Tdp1-/-;hTDP1 cells + 20 nM CPT, ATP luminescence, 48 h; further: on the % scale 0 is the no-effect control and ±100 the full control effect; nearly all actives have a fitted effect of over 55% in size
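Chicken DT40 Tdp1-/- cells stably complemented with human TDP1 were seeded at 400 cells/well in medium containing 20 nM camptothecin, exposed to pin-transferred compounds, and grown at 37 °C for at least 48 hr. Viability was read as ATP luminescence.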
TDP1 cell noCPT: qHTS for Inhibitors of human tyrosyl-DNA phosphodiesterase 1 (TDP1): qHTS in cells in absence of CPT. AID 686978, 2013. DT40 Tdp1-/- hTDP1 cells, no CPT, ATP luminescence, 48 h. Potency, µM (doses to about 46.2 µM), for the others: top-dose activity change, negative = growth inhibition, actives largely listed as inhibitors. hit rate 15% among 420,000; further: on the % scale 0 is the no-effect control and ±100 the full control effect; nearly all actives have a fitted effect of over 55% in size
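Chicken DT40 Tdp1-/- cells complemented with human TDP1, screened without camptothecin (DMSO vehicle only), 400 cells/well. Compounds pin-transferred, cells incubated at 37 °C for at least 48 hr. Growth read as ATP-dependent luminescence (CellTiter-Glo, 30 min at RT).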
TDP1 block: qHTS Assay for Inhibitors of Tyrosyl-DNA Phosphodiesterase (TDP1). recombinant TDP1, AlphaScreen DNA substrate cleavage. hit rate 0.28% among 350,000. Tyrosyl-DNA phosphodiesterase 1 (Homo sapiens), Q9NUW8. Potency, µM (series often up to 130 µM), for the others: at the top dose activity change, negative = inhibition, actives largely listed as inhibitors; further: on the % scale 0 is the no-effect control and ±100 the full control effect; nearly all actives have a fitted effect of over 40% in size
Target sequence (Q9NUW8 whole entry, looked up): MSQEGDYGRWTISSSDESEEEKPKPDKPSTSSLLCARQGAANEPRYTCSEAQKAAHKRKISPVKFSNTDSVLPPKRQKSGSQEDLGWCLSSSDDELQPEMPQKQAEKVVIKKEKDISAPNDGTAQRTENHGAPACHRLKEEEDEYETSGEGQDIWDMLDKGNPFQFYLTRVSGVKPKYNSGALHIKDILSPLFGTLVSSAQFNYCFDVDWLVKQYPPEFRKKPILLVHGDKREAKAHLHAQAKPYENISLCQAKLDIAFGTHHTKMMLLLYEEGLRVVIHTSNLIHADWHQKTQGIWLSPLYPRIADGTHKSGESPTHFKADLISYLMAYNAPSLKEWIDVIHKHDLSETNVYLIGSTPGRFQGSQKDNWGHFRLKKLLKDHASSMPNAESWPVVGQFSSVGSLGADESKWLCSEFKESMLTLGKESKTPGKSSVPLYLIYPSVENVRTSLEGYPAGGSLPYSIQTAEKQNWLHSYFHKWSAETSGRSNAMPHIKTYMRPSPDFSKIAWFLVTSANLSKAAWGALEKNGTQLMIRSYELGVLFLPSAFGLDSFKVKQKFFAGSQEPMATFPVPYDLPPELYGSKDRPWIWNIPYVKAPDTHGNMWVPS
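Recombinant E. coli-expressed Tdp1 (1 nM) preincubated with compound 15 min at RT, then 5'-biotin/3'-phosphotyrosine-FITC DNA substrate (15 nM) added for 5 min. AlphaScreen beads (10 ug/ml) added, 10 min RT; tyrosine-FITC cleavage read as signal loss.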
* marks the source's active call; other numbers are inactive results; u = inconclusive; x = no result shown; [ ] = another dose, or the depositor's remark. Unless noted, the call rests on the fitted dose curve; in most records, active means well fitted curve in the direction sought with a large enough effect; inconclusive means small, poorly fitted or top-dose-only effect, or another doubt; inactive means no such curve, though single readings can be large; an effect the other way counts as inactive or inconclusive. Potency means the concentration at half of the fitted maximal effect.

SMILES	ClpP mod	TDP1 cell CPT	TDP1 cell noCPT	TDP1 block
CCCS(=O)(=O)NC(=O)C1(C)CCN(C(=O)c2cc(F)cc(F)c2)C1 (stereo not drawn)	1%	-63%	8%	x
COC(=O)CCCn1cc(CN2CC(N3CCCC3)CS2(=O)=O)nn1 (stereo not drawn)	2%	-2%	0%	x
CCOC(=O)c1c(C)[nH]c(C)c1S(=O)(=O)N1CCC(C(=O)N2CCN(c3ccc(F)cc3)CC2)CC1	-1%	-26%	-21%	3%
O=C(NC1CCCCC1)C(CCc1ccccc1)N1CCc2ccccc2C1 (stereo not drawn)	-1%	21µM*	21µM*	x
COc1cccc(NC2=CC(c3ccc(C(C)C)cc3)N(c3cccc(OC)c3)C2=O)c1 (stereo not drawn)	u	u	u	7%
Cc1ccc(C)c(-c2nnc(NC(=O)c3ccc4c(c3)OCCO4)o2)c1	-7%	18µM*	8.2µM*	8%
C[C@@H]1CN([C@@H](C)CO)C(=O)CCCn2nncc2CO[C@H]1CN(C)S(C)(=O)=O	3%	-16%	u	x
CCOc1ccc(CN(CC)C(=O)c2ccc3c(c2)[nH]c(=O)c(=O)n3CC)cc1OC	x	-4%	u	8%[0.0935 µM]
Cc1sc2ncnc(N3CCN(S(=O)(=O)c4ccc(C(C)(C)C)cc4)CC3)c2c1C	-7%	9.2µM*	3.3µM*	4%
CC(=O)N1c2ccc(S(=O)(=O)N3CCCCC3)cc2CC1C(=O)NCc1ccccc1C (stereo not drawn)	1%	-9%	-1%	4%
CCN=C1S/C(=C\c2ccc(O)c(OCC)c2)C(=O)N1CC	-1%	26µM*	21µM*	-10%
COc1ccc2c(c1)c1ncn(CCN3CCCC3)c(=O)c1n2C	32µM*	-1%	1%	3%
S=C(NCCCCN(Cc1ccc(Cl)cc1)c1ccc(Br)cn1)NCCCc1cnc[nH]1	-4%	7.1µM*	-93%	x
O=c1c2ccccc2cnn1Cc1ccc(Cl)c(Cl)c1	x	-6%	u	x
Cc1[nH]c2ccccc2c1N=Nc1ccccc1C(=O)O	-2%	-30%	u	3%
COCCNC(=O)C1CCC(=O)N1S(=O)(=O)c1ccc(C)cc1 (stereo not drawn)	-5%	-11%	-6%	4%
COc1cccc(-c2nccc(NCCc3c[nH]c4ccc(OC)cc34)n2)c1	x	13µM*	u	x
COc1cc(/C=C2\SC(=S)N(NC(=O)c3ccc(O)c(OC)c3)C2=O)ccc1O	x	-15%	-7%	x
Cc1c(NC(=S)N/N=C/c2ccc(N(C)C)cc2)c(=O)n(-c2ccccc2)n1C	32µM*	16µM*	u	3%
O=C(c1ccccc1)c1c2c(cc3sc4ccccc4[n+]13)-c1cccc3cccc-2c13	-7%	4.6µM*	2.3µM*	5%
CCC(C)NC(=O)c1sc2nc(C)c(C(=O)Nc3ccc(Cl)cc3)c(-c3ccc(Br)cc3)c2c1N (stereo not drawn)	-4%	u	21µM*	3%
CC(=O)Oc1ccc2c(c1)OC(c1ccccc1)CC21CC(C)(C)NC(=S)N1 (stereo not drawn)	-2%	16µM*	12µM*	6%
CCc1cc(=S)n2c([nH]c3ccccc32)c1C#N	x	16µM*	23µM*	3%
COCCNC(=O)c1ccc2c(c1)C(=O)c1ccccc1-2	0%	15%	-20%	x
COc1ccc(C2=CC(=O)CC(c3ccccc3)C2)cc1 (stereo not drawn)	x	-14%	u	5%
SMILES	ClpP mod	TDP1 cell CPT	TDP1 cell noCPT	TDP1 block
O=C(c1ccc(Cl)c(S(=O)(=O)N2CCOCC2)c1)N1CCCCCC1	x	-25%	-3%	x
COCCn1c(-c2ccc(Cl)cc2Cl)nc2c(c(=O)c3ccccc3n2C)c1=O	14µM*	u	u	-5%
COc1ccc2[nH]cc(CCNc3nc(-c4cccnc4)nc4ccccc34)c2c1	x	23µM*	u	x
Cc1ccc2c(C(=O)CN3CCSCC3)c(C)[nH]c2c1	-1%	16µM*	u	4%
COc1ccc(NC(=O)c2cc(C3CCCCN3S(=O)(=O)c3ccc(F)cc3F)on2)c(C)c1 (stereo not drawn)	-1%	u	15µM*	x
CC(C)(C)OC(=O)NCCc1onc(-c2ccc([N+](=O)[O-])cc2)c1C(=O)O	0%	-4%	12%	x
O=C(NCC(c1ccco1)N1CCc2ccccc2C1)c1cccc(Br)c1 (stereo not drawn)	-2%	-3%	u	3%[0.505 µM]
C=CCn1c(=N)c(C(=O)NCCCOC)cc2c(=O)n3cccc(C)c3nc21	-11%	u	u	3%
C(=NN=Cc1c[nH]c2ccccc12)c1c[nH]c2ccccc12	0%	2%	u	x
CCN1C(=O)[C@H]2[C@H]3CN=C(SCc4ccc(Cl)cc4)N3[C@@](Cc3ccccc3)(C(=O)OC)[C@H]2C1=O	1%	u	12µM*	-6%[56.1 µM]
CCOC(=O)c1nnc(-c2ccc(C)cc2)nc1Oc1ccc(Cl)cc1Cl	2%	u	16µM*	2%
O=C(Nc1cc(C(F)(F)F)cc(C(F)(F)F)c1)[C@H]1O[C@@H](n2ccc(=O)[nH]c2=O)[C@H](O)[C@@H]1O	2%	-28%	-28%	x
O=C(NNC(=O)c1cc(-c2ccccc2)nc2ccccc12)Nc1cccc(Cl)c1	-7%	u	21µM*	3%
N#Cc1cccc(NC(=O)c2cc(C3CCCCN3C(=O)c3ccc4c(c3)CCO4)on2)c1 (stereo not drawn)	1%	u	u	x
O=C(Nc1ccc(N2CCOCC2)cc1)c1ccc(COc2ccccc2)cc1	x	-5%	-8%	-4%
Cc1ccc2nc(NC(=O)C3CCCN(S(=O)(=O)c4cccc5nsnc45)C3)sc2c1 (stereo not drawn)	-1%	u	18µM*	7%
O=C(CSc1nnc(-c2ccc(Cl)cc2)n1Cc1ccco1)c1cccs1	-2%	u	21µM*	12%
CN1CCN(c2ccc(CNC(=O)C3Cc4c(-c5ccc(Cl)cc5)ccnc4O3)cc2)CC1 (stereo not drawn)	1%	u	16µM*	x
COc1cc(=O)n2c(c1C(=O)NCc1ccco1)CCN(Cc1cc3ccccc3[nH]1)CC2	x	-3%	-5%	x
O=C(Nc1ccccc1O)c1ccc(NS(=O)(=O)c2cccc3cccnc23)cc1	0%	4.1µM*	7.3µM*	x
O=C(Cn1ncc2c1-c1ccccc1OC2)N1CCN(Cc2ccc3c(c2)OCO3)CC1	0%	-30%	u	8%
COc1ccccc1CNC(=O)C/C(C)=N/NC(=O)COc1ccc(C)cc1Br	-3%	12µM*	12µM*	4%
CCOC(=O)[C@]12CCCC=C1N(Cc1cccc3ccccc13)C(=O)[C@H](CC(=O)N1CCCCC1)C2	-2%	18µM*	26µM*	x
CC(C)(CO)NC(=O)C12CC3CC(CC(Br)(C3)C1)C2	20µM*	11%	0%	2%
CCc1ccc(NC(=O)C2CCCN(c3nn4cc(-c5ccc(OC)cc5)nc4s3)C2)cc1 (stereo not drawn)	1%	u	13µM*	-5%
